A short description of assay [1]: qHTS assay to identify small molecule antagonists of the thyroid receptor (TR) signaling pathway - cell viability counter screen (AID 743064). Note: nearly all actives have a fitted effect of over 50% in size. Note: potency is the fitted concentration of half-maximal effect. In a few lines: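 Compounds were tested on GH3.TRE-Luc cells in the presence of T3 at 1 nM final. Following 23.5 h at 37 °C, cell viability was quantified by CellTiter-Fluor.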
Assay [2] in a line: qHTS assay to identify small molecule antagonists of the thyroid receptor (TR) signaling pathway (AID 743065). Note: nearly all actives have a fitted effect of over 55% in size. Note: potency is the fitted concentration of half-maximal effect. The method in brief: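 GH3.TRE-Luc rat pituitary cells carrying two TR response elements driving luciferase were plated for 4 h, given compound plus 1 nM T3 (final), and incubated 23.5 h at 37 C. ONE-Glo luminescence measured reporter inhibition; CellTiter-Fluor fluorescence tracked cytotoxicity.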
On the technique in general: Quantitative high-throughput screening tests each substance at several concentrations.

Assay [3] has as its system thyroid hormone receptor (rat, GH3 cells). Put plainly: qHTS assay to identify small molecule agonists of the thyroid receptor (TR) signaling pathway (AID 743066; calls by dose curve).
In assay [4] the target is Estrogen receptor (Homo sapiens) (UniProt P03372). Description: qHTS assay to identify small molecule antagonists of the estrogen receptor alpha (ER-alpha) signaling pathway (AID 743069; active = well fitted curve in the direction sought with a large enough effect in the signal ratio in the repeat runs, not every such curve was filed as active; inconclusive = weak or mixed curves, or effect the other way; inactive = no such curve, though single readings can be large or run the other way; the % refers to the signal ratio). The method in brief:
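Estradiol-stimulated ER-alpha-UAS-bla HEK293 cells, 18 hr compound exposure at 37C. LiveBLAzer B/G substrate, 2 hr RT, fluorescence read.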

Assay [5] in a line: qHTS assay to identify small molecule antagonists of the estrogen receptor alpha (ER-alpha) signaling pathway - cell viability counter screen (AID 743074; calls by dose curve;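 note: HEK293 cells carrying ER-alpha-UAS-bla reporter stimulated with 17beta-estradiol; nearly all actives have a fitted effect of over 45% in size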).
Assay [6] concerns the target Estrogen receptor (Homo sapiens) (UniProt P03372). Put plainly: qHTS assay to identify small molecule agonists of the estrogen receptor alpha (ER-alpha) signaling pathway (AID 743075; calls by dose curve;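 note: HEK293 GripTite cells with ER-alpha and UAS-driven beta-lactamase reporter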; note: potency is the fitted concentration of half-maximal effect).
Assay [7] shares this target. Description: qHTS assay to identify small molecule agonists of the estrogen receptor alpha (ER-alpha) signaling pathway using the BG1 cell line (AID 743079). Note: nearly all actives have a fitted effect of over 20% in size. Note: potency is the fitted concentration of half-maximal effect. The following applies: BG1Luc4E2 cells, ERE-luciferase agonist, 22 h; activation: at 70.3 µM (top of the series).
Assay [8] in a line: qHTS assay to identify small molecule antagonists of the estrogen receptor alpha (ER-alpha) signaling pathway using the BG1 cell line (AID 743080; calls by dose curve;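 note: BG1 cells stimulated with 17beta-estradiol alongside compound; nearly all actives have a fitted effect of over 25% in size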). In a few lines:
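Endogenous full-length ER-alpha in BG1-Luc-4E2 cells drives a stably integrated 4×ERE luciferase gene; compounds were tested against 17beta-estradiol over 21.5 h, with luminescence and multiplexed viability fluorescence recorded.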

The nature of assay [9]: qHTS assay to identify small molecule antagonists of the estrogen receptor alpha (ER-alpha) signaling pathway using the BG1 cell line - cell viability counter screen (AID 743081).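 Note: compound given together with 17beta-estradiol as the ER stimulus; nearly all actives have a fitted effect of over 45% in size.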
Assay [10] concerns the target Aromatase (Homo sapiens) (UniProt P11511). Put plainly: qHTS assay to identify aromatase inhibitors (AID 743083). Note: nearly all actives have a fitted effect of over 55% in size.

The source made the active and inactive calls. Unless noted, calls come from the whole dose curve; as a rule, active = well fitted curve in the direction sought with a large enough effect in the repeat runs; inconclusive = weak or mixed curves; inactive = no such curve, though single readings can be large; an effect the other way counts as inactive or inconclusive. Positions of bridges follow the written chain, without caps; N, C: chain ends. Non-standard residues stand in square brackets, D forms with d. Residues, ends and D or L forms follow the SMILES beside them. Orn = NCCC[C@H](N)C(=O)O; Mpa = O=C(O)CCS

Estrogen receptor (Homo sapiens), sequence (P03372 whole entry, looked up): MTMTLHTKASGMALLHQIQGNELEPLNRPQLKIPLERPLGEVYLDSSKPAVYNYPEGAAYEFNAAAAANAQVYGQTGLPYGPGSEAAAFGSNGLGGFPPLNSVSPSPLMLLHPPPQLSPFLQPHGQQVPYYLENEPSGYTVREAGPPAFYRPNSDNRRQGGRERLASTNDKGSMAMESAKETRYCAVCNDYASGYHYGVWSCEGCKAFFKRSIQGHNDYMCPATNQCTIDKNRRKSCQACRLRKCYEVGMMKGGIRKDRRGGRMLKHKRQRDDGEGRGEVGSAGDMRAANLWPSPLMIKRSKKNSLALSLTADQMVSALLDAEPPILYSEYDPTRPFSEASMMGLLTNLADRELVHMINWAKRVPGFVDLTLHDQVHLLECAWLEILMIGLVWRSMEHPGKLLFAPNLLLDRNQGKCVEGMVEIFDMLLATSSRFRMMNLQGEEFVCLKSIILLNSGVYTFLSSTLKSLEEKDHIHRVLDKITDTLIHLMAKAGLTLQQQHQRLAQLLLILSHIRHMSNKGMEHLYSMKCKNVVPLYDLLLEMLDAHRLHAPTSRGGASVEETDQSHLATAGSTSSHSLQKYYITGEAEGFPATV
Aromatase (Homo sapiens), sequence (P11511 whole entry, looked up): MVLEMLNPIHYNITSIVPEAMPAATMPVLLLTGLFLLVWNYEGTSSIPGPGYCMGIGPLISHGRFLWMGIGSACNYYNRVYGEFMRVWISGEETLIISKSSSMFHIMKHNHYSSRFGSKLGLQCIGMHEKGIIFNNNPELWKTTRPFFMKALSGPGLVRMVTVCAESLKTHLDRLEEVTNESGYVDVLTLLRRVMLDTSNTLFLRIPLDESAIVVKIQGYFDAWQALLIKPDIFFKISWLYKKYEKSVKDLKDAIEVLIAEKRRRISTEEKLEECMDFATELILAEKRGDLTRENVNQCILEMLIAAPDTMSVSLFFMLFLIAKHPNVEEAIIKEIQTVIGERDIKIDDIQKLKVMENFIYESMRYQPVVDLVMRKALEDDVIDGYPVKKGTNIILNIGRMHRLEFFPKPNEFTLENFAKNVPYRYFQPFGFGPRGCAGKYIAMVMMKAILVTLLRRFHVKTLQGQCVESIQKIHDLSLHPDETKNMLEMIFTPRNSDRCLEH

`O=C(O)c1ccc(NC(=O)[C@H](Cc2ccc(O)cc2)NC(=O)c2ccccc2)cc1`: the Potency entry in [1], in [2], in assay [3], in assay [4], in [5] and in assay [6] was “inactive” in each case. In addition, the Potency result in [7], in assay [8], in [9] and in assay [10] was “inactive” throughout.

`CCOC(=O)c1c[nH]c2cc(OCC(C)C)c(OCC(C)C)cc2c1=O`: the Potency result in assay [1], in [2], in assay [3], in assay [4], in assay [5] and in [6] was “inactive” each time. Besides, the Potency result in assay [7], in assay [8], in assay [9] and in assay [10] was “inactive” throughout.

Regarding `CCOC(=O)[C@H](CS)NCCN[C@@H](CS)C(=O)OCC`, the Potency result in assay [1], in [2], in assay [3], in assay [4], in assay [5] and in [6] was “inactive” in each case. The Potency result in assay [7], in assay [8], in assay [9] and in [10] was “inactive” each time.

As to `CC1(O)CCC(C(C)(C)O)CC1` (stereo not given), the Potency entry in [1], in assay [2], in assay [3], in assay [4], in assay [5] and in assay [6] was “inactive” each time. Besides, the Potency entry in [7], in assay [8], in assay [9] and in assay [10] was “inactive” throughout.

In the case of `CCOc1ccc(C[C@H]2NC(=O)CCSSC[C@@H](C(=O)N3CCC[C@H]3C(=O)N[C@@H](CCCN)C(=O)NCC(N)=O)NC(=O)[C@H](CC(N)=O)NC(=O)[C@H]([C@@H](C)O)NC(=O)[C@H]([C@@H](C)CC)NC2=O)cc1` ([Mpa][dY](Et)ITNCP[Orn]G-NH2; disulfide 1-6), the Potency result in assay [1], in assay [2], in assay [3], in assay [4], in assay [5] and in assay [6] was “inactive” each time. In addition, the Potency entry in [7], in assay [8], in assay [9] and in assay [10] was “inactive” in each case.

Consider `COc1ccc(C2(C#N)CCC(C(=O)O)CC2)cc1OC1CCCC1` (stereo not given), for which the Potency entry in [1], in [2], in assay [3], in assay [4], in [5] and in assay [6] was “inactive” throughout. Also, the Potency result in assay [8], in assay [9] and in assay [10] was “inactive” throughout. Moreover, the Potency in assay [7] is 29.8 µM (active).

Take `C[Se]CCC(N)C(=O)O` (stereo not given): the Potency result in assay [1], in assay [2], in assay [3], in [4], in assay [5] and in [6] was “inactive” each time. In addition, the Potency result in assay [7], in assay [8], in assay [9] and in assay [10] was “inactive” throughout.

Consider `CC(Oc1ccccc1)C(=O)N[C@@H]1C(=O)N2[C@@H]1SC(C)(C)[C@@H]2C(=O)O` (stereo not given in full), for which the Potency entry in assay [1], in assay [2], in [3], in [4], in [5] and in [6] was “inactive” in each case. Further, the Potency result in assay [7], in assay [8], in assay [9] and in assay [10] was “inactive” in each case.

Regarding `CC(C)[C@@H](N)C(=O)O`, the Potency entry in assay [1], in assay [2], in assay [3], in [4], in assay [5] and in assay [6] was “inactive” in each case. The Potency result in [7], in assay [8], in assay [9] and in assay [10] was “inactive” throughout.

`NCCC(=O)[N-][C@@H](Cc1cnc[nH]1)C(=O)O.[Zn]`: the Potency result in assay [1], in assay [2], in [3], in [4], in [5] and in [6] was “inactive” in each case. The Potency entry in assay [7], in assay [8], in assay [9] and in assay [10] was “inactive” in each case.

Take `CN1CCN(C(c2ccccc2)c2ccc(Cl)cc2)CC1` (stereo not given): the results for the Potency in assay [1] and in [2] were 5.69 µM (active) and 10.1 µM (active), respectively. The Potency entry in assay [3], in [4], in assay [5], in assay [6], in assay [7] and in assay [8] was “inactive” in each case. Besides, the Potency entry in assay [9] and in [10] was “inactive” throughout.

In the case of `CCCCCCCCCCCCOCCCN`, the Potency result in assay [1], in [2], in assay [3], in [4], in assay [5] and in assay [6] was “inactive” in each case. For the same molecule, the Potency entry in assay [7], in [8], in assay [9] and in assay [10] was “inactive” each time.

Take `OC[C@H]1O[C@@H](O[C@H]2[C@H](O)[C@@H](O)[C@H](O)O[C@@H]2CO)[C@H](O)[C@@H](O)[C@@H]1O`: the Potency result in [1], in assay [2], in assay [3], in assay [4], in assay [5] and in assay [6] was “inactive” each time. Besides, the Potency result in assay [7], in [8], in assay [9] and in assay [10] was “inactive” each time.

With `CCC(Oc1ccccc1)C(=O)N[C@@H]1C(=O)N2[C@@H]1SC(C)(C)[C@@H]2C(=O)O` (stereo not given in full), the Potency entry in [1], in assay [2], in assay [3], in [4], in assay [5] and in assay [6] was “inactive” each time. For the same molecule, the Potency entry in assay [7], in [8], in assay [9] and in assay [10] was “inactive” in each case.

With `O=C(NCCNCC(O)COc1ccc(O)cc1)N1CCOCC1` (stereo not given), the Potency entry in assay [1], in assay [2], in assay [3], in [4], in assay [5] and in [6] was “inactive” each time. Besides, the Potency result in [7], in assay [8], in assay [9] and in assay [10] was “inactive” throughout.

`O=C(O)CC/C=C\CC[C@@H]1[C@@H](N2CCCCC2)[C@@H](O)C[C@@H]1OCc1ccc(-c2ccccc2)cc1`: the Potency result in assay [1], in [2], in [3], in assay [4], in [5] and in [6] was “inactive” throughout. The Potency entry in assay [7], in assay [8], in assay [9] and in assay [10] was “inactive” each time.

`CC(=O)N[C@@H]1C(O[C@H]2O[C@H](C(=O)O)C(O)[C@H](O)[C@H]2O)[C@H](O)[C@@H](CO)O[C@H]1O[C@@H]1C(C(=O)O)O[C@@H](O[C@H]2[C@H](O)[C@@H](CO)OC(O)[C@@H]2NC(C)=O)[C@H](O)[C@H]1O` (stereo not given in full): the Potency entry in assay [1], in assay [2], in assay [3], in assay [4], in [5] and in assay [6] was “inactive” throughout. Also, the Potency entry in assay [7], in [8], in assay [9] and in assay [10] was “inactive” throughout.

For `S=C=Nc1ccc(N=C=S)cc1`, the Potency result in [1], in [2], in assay [3], in assay [4], in [5] and in assay [8] was “inactive” in each case. Further, the Potency entry in assay [9] and in assay [10] was “inactive” in each case. The Potency was 15.1 µM [inconclusive] (active) in [6] and 1.06 µM (active) in assay [7].

Consider `O=C(O)c1ccc(OCCn2ccnc2)cc1`, for which the Potency entry in [1], in assay [2], in assay [3], in [4], in assay [5] and in assay [6] was “inactive” in each case. Further, the Potency result in [7], in [8], in [9] and in assay [10] was “inactive” throughout.

Values taken from PubChem BioAssay (Tox21).
